The list is not random: actives were taken first. Their share in the collection is about 7.9%.
HT1080 IDH1KD tx = toxicity to HT-1080 IDH1 knockdown cells (counter line) | HT-1080 IDH1 knockdown viability, ATP luminescence, 48 h | Potency, µM (titrated, usually from 46.1 µM), usual class: cytotoxic | hit rate 2% among 360,000 | AID 686971
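% activity derives from luminescence (CellTiter-Glo), normalised to DMSO and no-cell wells. HT-1080-IDH1KD cells, 750/well, had 48 h compound exposure at 37 °C.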
HT1080-NT tox = kills 2HG-producing HT-1080-NT fibrosarcoma cells. hit rate 1.6% among 360,000. Potency, µM (series often up to 46.1 µM), actives largely listed as cytotoxic. HT-1080-NT fibrosarcoma viability, CellTiter-Glo ATP luminescence, 48 h;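 note: NT is the 2HG producing partner of a matched IDH1 knockdown line; nearly all actives have a fitted effect of over 55% in size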
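Viability of the 2HG-overproducing fibrosarcoma line after 48 hours of compound exposure at 37 degrees C was determined by luminescence with CellTiter-Glo, and concentration-effect curves were then fitted and categorized.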
KB-3-1 cytotox = KB-3-1 parental cell cytotoxicity. KB-3-1 viability, CellTiter-Glo ATP luminescence, 72 h. Potency, µM (series often up to 46.1 µM), hits mostly cytotoxic. hit rate 1.4% among 400,000. AID 1347075; note: nearly all actives have a fitted effect of over 60% in size
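KB-3-1 parental drug-naive adenocarcinoma cells in DMEM/10% FBS, incubated 72 h at 37 C with pin-transferred compounds across a concentration series. Viability by CellTiter-Glo luminescence; concentration-response curves fitted after normalization.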
MCF10A rerep = induces DNA re-replication in MCF 10a normal breast cells; MCF 10A DNA re-replication, Hoechst nuclear intensity, 48 h; Potency, µM (titrated, usually from 46.1 µM), most hits filed as activators; hit rate 2.9% among 350,000; note: nearly all actives have a fitted effect of over 50% in size
SW480 rereplic = induces DNA re-replication in SW480 colon adenocarcinoma cells | Potency, µM (doses to about 46.1 µM), actives largely listed as activators | SW480 DNA re-replication, Hoechst DNA content imaging, 48 h | AID 624297 | hit rate 1.8% among 340,000; note: nearly all actives have a fitted effect of over 55% in size
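Treated cells incubate 48 hr (37 C, 5% CO2), are stained 40 min with Hoechst, and nuclear fluorescence is enumerated; a rise in nuclei with high DNA signal marks re-replication.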
KB-V1 cytotox = kills drug-selected multidrug resistant KB-V1 cells. KB-V1 MDR cells viability, CellTiter-Glo, 72 h. Potency, µM (titrated, usually from 46.1 µM), usual class: cytotoxic. hit rate 3.4% among 400,000. AID 1347076; note: nearly all actives have a fitted effect of over 60% in size
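KB-V1 MDR subline cells in DMEM (phenol-red free, 10% FBS) exposed to compounds in qHTS concentration series for 72 h at 37 degrees C. Viability read by CellTiter-Glo luminescence; concentration-effect curves fitted after normalization and correction.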
A number is an active result; – = inactive; ? = inconclusive; · = no result shown; [ ] = remark or other dose. Calls come from the whole dose curve; as a rule, active = well fitted curve in the direction sought with a large enough effect; inconclusive = small, poorly fitted or top-dose-only effect, or another doubt; inactive = no such curve, though single readings can be large; an effect the other way counts as inactive or inconclusive.

SMILES | HT1080 IDH1KD tx | HT1080-NT tox | KB-3-1 cytotox | MCF10A rerep | SW480 rereplic | KB-V1 cytotox
COc1ccc(Cn2c(CCC(=O)Nc3ccccc3)nc3cccnc32)cc1 | ? | – | – | – | – | –
O=C(NCc1nc(-c2ccc(C(F)(F)F)cc2)no1)Nc1ccc(OC(F)(F)F)cc1 | ? | 25.9µM | ? | ? | ? | ?
COc1ccc(C)cc1N=Nc1ccc(O)c2ncccc12 | ? | ? | – | – | ? | –
CN(C/C(O)=C(\C#N)c1ccccc1)C1CCCCC1 | – | – | – | – | – | –
COc1ccccc1-c1cc(-c2ccccc2)nc(SC(C(N)=O)c2ccccc2)c1C#N (stereo unspecified) | ? | ? | – | ? | 9.2µM | ?
CCn1c(SCC(=O)NC2CCCCC2)nnc1-c1ccccn1 | – | – | – | – | – | –
O=C(Nc1ccccc1C(=O)Nc1ccccn1)c1cccc([N+](=O)[O-])c1 | – | – | – | 3.7µM | – | –
CNc1oc(-c2ccc(C)cc2)nc1P(=O)(c1ccccc1)c1ccccc1 | ? | ? | – | 18µM | – | –
O=C(NCc1ccc(OC(F)(F)F)cc1)c1cccc2c1C(=O)c1ccc(N3CCC(Cc4ccccc4)CC3)cc1S2(=O)=O | – | – | – | 5.8µM | – | –
CCOC(=O)[C@]12CCCC=C1N(Cc1ccco1)C(=O)[C@H](CC(=O)NCCCCc1ccccc1)C2 | ? | – | ? | · | · | 15µM
O=C(Cn1cnc2c(nnn2-c2ccc(F)cc2)c1=O)NCc1ccco1 | – | – | – | – | – | –
COc1ccc(CN2C(=O)C(C)Nc3ncnc(N4CCc5ccccc5C4)c32)cc1 (stereo unspecified) | 2.31µM | 2.06µM | 2.31µM | · | · | ?
Cc1cccc(NC(=O)C2CCCN(S(=O)(=O)c3cccc4nsnc34)C2)c1 (stereo unspecified) | – | – | – | 14.6µM | ? | –
COc1cccc(N2CCN(CC(=O)Nc3nc4c(s3)CC(C)CC4)CC2)c1 (stereo unspecified) | – | – | – | – | – | 18µM
COc1ccc(NC(=O)C2(C)Cc3c(-c4ccc5c(c4)OCO5)ccnc3O2)cc1 (stereo unspecified) | ? | ? | 16µM | · | · | ?
O=C(CC(SCc1ccco1)c1ccc(O)cc1)c1cccs1 (stereo unspecified) | – | – | 21µM | ? | – | –
Cc1ccc2c(/C=C/c3c[nH]c4ccccc34)ccnc2c1C | · | · | 16µM | · | · | 7.3µM
CCc1nc2ccc(C(=O)NCCCN3CCN(c4ccc(F)cc4)CC3)cc2nc1CC | ? | ? | ? | ? | – | –
Cc1cnc(C(=O)Oc2c(C)ccc(C)c2C)cn1 | – | – | – | – | – | –
CCOC(=O)c1cnc(SCC(=O)Nc2sc(C)c(C)c2C#N)nc1N | – | – | ? | – | 21µM | ?
Cc1nc2ccccn2c1C(=O)N/N=C/c1ccc([N+](=O)[O-])o1 | – | – | – | ? | ? | ?
O=C(O)CSc1nnc(C2COc3ccccc3O2)n1-c1ccccc1 (stereo unspecified) | – | – | – | – | – | –
CC1Oc2ccccc2C=C1/C=N/Nc1ccc(C(=O)O)cc1 (stereo unspecified) | ? | ? | – | 23µM | 7.3µM | –
Cc1ccc(C2(CCNCc3ccc(N(C)C)cc3)CCOC(C(C)C)C2)cc1 (stereo unspecified) | 18µM | 23µM | ? | ? | ? | ?
COC(=O)c1sc2ccccc2c1NC(=O)c1ccc(S(=O)(=O)N2CCCCC2C)cc1 (stereo unspecified) | – | – | – | – | – | 16µM
SMILES | HT1080 IDH1KD tx | HT1080-NT tox | KB-3-1 cytotox | MCF10A rerep | SW480 rereplic | KB-V1 cytotox
Cc1ccc(S(=O)(=O)NCC(=O)N(CC(=O)NCc2ccc(F)cc2)CC2CCCO2)cc1 (stereo unspecified) | – | – | – | – | – | –
CCCC(NC(=O)CCl)c1ccccc1 (stereo unspecified) | ? | ? | – | – | – | –
CCOC(=O)C(=O)c1c(-c2ccccc2)nc2ccccn12 | – | – | – | – | – | –
CCCCCCCCCCCCCCCC[n+]1ccc(/C=C/c2c[nH]c3ccccc23)cc1 | · | · | 12µM | · | · | ?
Cc1cc(C)n2nc(CNS(=O)(=O)c3ccc(C)c(C)c3)nc2n1 | – | – | – | – | – | –
CCc1ccc(C(O)c2ncc(-c3ccccc3C(F)(F)F)[nH]2)cc1 (stereo unspecified) | – | – | – | · | · | ?
COc1ccccc1C=Cc1ccnc2ccccc12 | – | – | ? | ? | – | ?
O=C(Nc1cccc(-c2csc(Nc3ccc(Cl)cc3)n2)c1)c1ccccc1 | ? | ? | – | – | – | –
O=C(NCCN1CCC(n2c(=O)[nH]c3ccccc32)CC1)c1ccc(Cl)cc1 | – | ? | – | · | · | –
O=C(C1CCC(Cn2c(=S)[nH]c3ccccc3c2=O)CC1)N1CCN(c2ccccn2)CC1 (stereo unspecified) | – | – | ? | – | – | ?
c1ccc(CN2CCN(C(c3ccccc3)c3ccccc3)CC2)cc1 | ? | – | – | 21µM | – | ?
Cc1ccccc1NC(=O)c1cc2ccccn2n1 | – | – | – | – | – | ?
O=C(/C=C/c1ccc(Cl)cc1)NC(=S)Nc1ccccc1C(=O)O | ? | ? | – | ? | 16µM | –
CCOC(=O)CN1C(=O)/C(=C/c2c(F)cccc2Cl)Oc2ccccc21 | ? | – | ? | 21µM | ? | –
COc1ccc(-n2c(C)cc(C3=NNC(=NC4CC4)SC3)c2C)cc1 | 20.6µM | 23.1µM | ? | 9.2µM | ? | ?
CCCS(=O)(=O)N1CCCC(C(=O)NCCCN(Cc2ccccc2)C(C)C)C1 (stereo unspecified) | – | – | – | – | – | –
CCC(C)(C(=O)NC1CCCCC1)N(Cc1ccco1)C(=O)c1ccc2c(c1)OCO2 (stereo unspecified) | – | – | – | – | – | 12µM
OC(CN1CCN(c2ccccc2Cl)CC1)c1ccccc1 (stereo unspecified) | ? | 16µM | ? | ? | 23µM | –
Cc1ccc(F)cc1NC(=O)c1ccc(OCC2CCCO2)cc1 (stereo unspecified) | – | – | – | – | – | –
COc1cc(C(=O)NCCNc2nc3c(C)cccc3cc2C#N)cc(OC)c1OC | – | – | – | · | · | ?
COc1ccc(C(=O)NCc2nnc(SCC(=O)N3CCOCC3)o2)cc1 | – | – | – | – | – | –
N#C/C(=C(/O)CN1CCOCC1)c1nc2ccccc2s1 | – | – | – | – | – | –
CCOc1ccc(CNS(=O)(=O)c2ccc3c(c2)CCCN3C(C)=O)cc1 | · | · | – | · | · | –
CCOc1ccc(-c2csc(NC(=O)C3CCCO3)n2)cc1 (stereo unspecified) | – | –[9.24 µM] | – | – | – | ?
O=[N+]([O-])c1c(Nc2ccccc2O)cc(Cl)c2nonc12 | 5.8µM | 10.3µM | ? | – | – | ?

Assay outcomes (PubChem BioAssay)
